RECQ1 inh: qHTS Assay for Inhibitors of RecQ-Like Dna Helicase 1 (RECQ1) | RECQ1 DNA unwinding, red fluorescence kinetic read | Potency, µM (series often up to 57.3 µM), usual class: inhibitors | 240,000 tested, 0.54% active; further: nearly all actives have a fitted effect of over 30% in size
Target sequence (P46063 whole entry, looked up): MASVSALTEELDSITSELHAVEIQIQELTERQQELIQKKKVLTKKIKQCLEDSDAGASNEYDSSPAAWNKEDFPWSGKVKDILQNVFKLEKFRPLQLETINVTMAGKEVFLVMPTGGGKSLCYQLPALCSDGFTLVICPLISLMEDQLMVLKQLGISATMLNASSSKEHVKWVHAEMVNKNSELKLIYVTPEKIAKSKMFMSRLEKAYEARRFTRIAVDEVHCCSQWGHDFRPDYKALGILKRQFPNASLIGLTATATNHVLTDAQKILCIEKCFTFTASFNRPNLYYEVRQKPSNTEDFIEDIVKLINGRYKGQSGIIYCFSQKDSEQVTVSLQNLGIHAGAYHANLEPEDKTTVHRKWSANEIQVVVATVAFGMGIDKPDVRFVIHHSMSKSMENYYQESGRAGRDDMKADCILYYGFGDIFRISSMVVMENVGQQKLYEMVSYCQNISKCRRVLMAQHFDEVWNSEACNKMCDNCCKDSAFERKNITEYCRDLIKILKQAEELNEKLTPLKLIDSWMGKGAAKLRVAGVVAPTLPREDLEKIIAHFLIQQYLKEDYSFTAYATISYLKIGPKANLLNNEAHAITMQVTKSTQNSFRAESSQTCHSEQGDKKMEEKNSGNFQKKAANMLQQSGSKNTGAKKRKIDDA
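50 nM RECQ1T1 preincubated 15 min with compound in Tris pH 8.0 buffer with MgCl2, DTT, Tween-20 and 2.5 ug/ml poly(dI-dC); started with 200 nM TAMRA/BHQ-2 forked duplex and 2 mM ATP. Unwinding read as fluorescence (525/598 nm), two reads 2 h apart.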
BLM inh: qHTS Assay for Inhibitors of Bloom's syndrome helicase (BLM). RecQ-like DNA helicase BLM (Homo sapiens), P54132. recombinant BLM DNA unwinding, fluorescence dequenching. Potency, µM (titrated, usually from 56.1 µM), actives largely listed as inhibitors. 350,000 tested, 0.2% active. AID 2528, 2010; further: nearly all actives have a fitted effect of over 35% in size
APE1 inh: qHTS Assay for Inhibitors of the Human Apurinic/apyrimidinic Endonuclease 1 (APE1); 350,000 tested, 0.35% active; DNA repair nuclease/redox regulator APEX1 (Homo sapiens), P27695; recombinant APE1, TAMRA/BHQ-2 abasic DNA cleavage fluorescence; Potency, µM (highest dose often 65.8 µM), hits mostly inhibitors; AID 2517, 2012; further: nearly all actives have a fitted effect of over 55% in size
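Kinetic fluorescence read (525 ex/598 em nm, three reads 60 s apart) of AP-site incision; signal = third minus first read. Enzyme 0.75 nM, dual-labelled THF duplex 50 nM, compound preincubation 15 min RT.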
JMJD2E inh: qHTS Assay for Inhibitors of Human Jumonji Domain Containing 2E (JMJD2E); Potency, µM (doses to about 57.1 µM), hits mostly inhibitors; Lysine-specific demethylase 4E (Homo sapiens), B2RXH2; 230,000 tested, 1.6% active; JMJD2E catalytic domain, FDH-coupled NADH fluorescence (FDH is formaldehyde dehydrogenase); further: nearly all actives have a fitted effect of over 50% in size
L3MBTL1 inh: qHTS Assay for the Inhibitors of L3MBTL1; AlphaScreen L3MBTL1–H3K9me1 peptide binding; Lethal(3)malignant brain tumor-like protein 1 (Homo sapiens), Q9Y468; 230,000 tested, 0.66% active; Potency, µM (doses to about 57.1 µM), usual class: inhibitors; AID 485360, 2010; further: nearly all actives have a fitted effect of over 60% in size
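Displacement of a biotinylated histone H3(1-15) peptide monomethylated at Lys9 (75 nM) from L3MBTL1 (50 nM) was measured by AlphaScreen after a 30 min room-temperature compound incubation; cefsulodin titration served as intraplate control.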
A number is an active result; . = inactive; ? = inconclusive; / = no result shown; ! = not confirmed by another sample; [ ] = dose if it differs, or a comment. Shown is part of a subset that was picked to be rich in hits. Unless noted, the call rests on the fitted dose curve; in most records, active means well fitted curve in the direction sought with a large enough effect; inconclusive means small, poorly fitted or top-dose-only effect, or another doubt; inactive means no such curve, though single readings can be large; an effect the other way counts as inactive or inconclusive.

SMILES	RECQ1 inh	BLM inh	APE1 inh	JMJD2E inh	L3MBTL1 inh
Cc1ccc(NC(=O)CN(C)C(=O)c2cc3c(s2)CCCCC3)cc1	/	/	.	/	.
CCn1c(C)nc2cc(C(=O)N/N=C(\C)c3ccc(OC)cc3O)ccc21	.	.	.	13µM	.
COc1ccc(-c2cc(C(=O)NCCc3ccccc3)c3c(-c4ccccc4)[nH]nc3n2)cc1	/	.	/	/	/
COc1ccc(CNc2nc(-c3ccc(N(C)C)cc3)nc3ccccc23)c(OC)c1	.	28µM	.	/	/
CCOc1ccccc1/C=N/NC(=O)CSc1n[nH]c(=O)[nH]c1=O	.	.	.	.	.
COc1cc2c(cc1O)CCN[C@@]21CS[C@H]2c3c(OC(C)=O)c(C)c4c(c3C(COC1=O)N1C2C2c3c(cc(C)c(OC)c3O)CC([C@@H]1O)N2C)OCO4 (some centres undefined)	/	10µM	/	/	/
COc1cccc(CNc2ccc(N3CCCCC3)cc2)c1OC	.	.	.	11µM	20µM
Cc1ccc2nc(/C(C#N)=C/c3ccc(-c4ccc(F)cc4F)o3)[nH]c2c1	/	.	/	/	/
Cc1ccsc1C(=O)OCc1csc(-c2ccccc2)n1	.	.	.	.	/
C/C(=N\NC(=O)c1ccco1)c1ccc(C(=O)O)s1	/	.	.	/	/
COc1ccc2nc(NC(=O)c3cc(=O)c4cc(C)c(C)cc4o3)sc2c1	/	.	/	/	/
Cc1nnc2ccc(-c3ccc(NS(=O)(=O)c4ccccc4)cc3)nn12	/	/	.	/	.
O=C1CNC(=S)N1CCc1ccc(O)c(O)c1	.	.	?	13µM	/
Oc1ccc(-c2csc(Nc3ncccn3)n2)c(O)c1	.	.	.	.	.
CNc1ccc([N+](=O)[O-])cc1	11µM	/	.	/	.
Clc1ccc(Nc2nc(N3CCOCC3)nc(N3CCOCC3)n2)cc1Cl	/	.	.	/	/
Cn1c(=O)[nH]c(=O)c2c1nc(N1CCN(CCO)CC1)n2Cc1ccccc1	/	.	.	/	.
Cc1cccc(/C=N/NC(=O)Cc2ccc(Cl)cc2)c1O	/	.	.	/	.
O=C1C=C(NCCO)C(=O)c2cnccc21	.	?	?	.	/
CCOc1ccc(C=NNc2ccc(S(=O)(=O)Nc3ccccc3C(=O)O)cc2[N+](=O)[O-])cc1	/	/	.	/	16µM
S=c1[nH]nc(-c2cccnc2)n1/N=C/C=C/c1ccco1	?	20µM	.	.	22µM
O=C(NNC(=O)c1cccc(Br)c1)C(=O)N1CCCCC1	.	.	.	.	.
CCN1c2ccccc2N(C)C1(C)c1ccccc1 (centres undefined)	.	.	.	?	.
O=C(O)/C=C/C(=O)N(Cc1ccccc1)Cc1ccco1	.	.	.	.	.
NC(=O)NCCCC(NC(=O)c1ccc(C#CC2(O)CCCCC2)cc1)C(=O)O (centres undefined)	.	.	.	.	.
SMILES	RECQ1 inh	BLM inh	APE1 inh	JMJD2E inh	L3MBTL1 inh
COc1cccc(NC(=O)CSc2nnc(-c3ccco3)c(-c3ccco3)n2)c1	/	.	.	/	/
COC(=O)c1cn(C)c2ccc(S(=O)(=O)N3CCOCC3)cc2c1=O	.	.	.	.	.
C/C1=C2N=C(/C=C3N=C(/C(C)=C4\[N-]C(C)(C5N=C1C(C)(CCC(=O)NCC(C)OP(=O)([O-])O[C@H]1C(O)C(n6cnc7cc(C)c(C)cc76)O[C@@H]1CO)C5CC(N)=O)C(C)(CC(N)=O)C4CCC(N)=O)C(C)(CC(N)=O)C\3CCC(N)=O)C(C)(C)C/2CCC(N)=O.[CH2-]C1OC(n2cnc3c(N)ncnc32)C(O)C1O.[Co] (some centres undefined)	.	?	/	14µM	/
Oc1cc(-c2ccncc2)cc2cccnc12	/	/	.	/	7.1µM
Nc1nonc1C(=O)N/N=C/c1cc(Br)ccc1O	.	.	.	3.5µM	1.4µM
COc1ccc(CC(=O)Nc2ccc(C(=O)NC(C)(C)C)cc2)cc1OC	.	.	.	.	.
CC(C)CSc1n[nH]c(=S)s1	.	.	.	10µM	.
Cc1cccc2cc(CN(Cc3ccco3)C(c3nnnn3CCc3ccccc3)C(C)C)c(=O)[nH]c12 (centres undefined)	.	.	.	18µM	.
O=S(=O)(c1cc(O)ccc1O)c1cccc2c(S(=O)(=O)c3cc(O)ccc3O)cccc12	/	/	2.1µM	/	3.2µM
CC1=CC2=C(OC1N(C)C)c1cccc3cccc(c13)C2=O (centres undefined)	.	.	?	20µM	/
CC1(C)CC(=O)C2=C(C1)c1c(ccc3ccccc13)NC2c1ccc(C(=O)O)cc1 (centres undefined)	/	.	.	/	/
COc1ccc(-c2[nH]n(-c3ccc([N+](=O)[O-])cc3)c(=O)c2C=NCc2ccncc2)cc1	.	7.9µM	.	.	.
N#CC1=C(N)SC(N)=C(C#N)C1c1ccoc1	.	?	?	?	5µM
COc1cc(OC)c2c(-c3ccccc3)cc(=O)oc2c1C(CC(=O)N1CCCC1)c1ccc(N(C)C)cc1 (centres undefined)	.	.	.	/	/
O=C(O)c1ccc2cccc(O)c2n1	.	.	.	.	.
O=C(N/N=C/c1c(O)ccc2ccccc12)c1ccc(Br)o1	/	.	15µM	/	/
COc1ccc(C(=O)CSc2nc(C)cc(=O)[nH]2)cc1C	/	.	.	/	/
O=c1[nH][nH]cc1C=Nc1ccccc1O	.	.	.	25µM	.
Cc1ncc(CO)c(/C=N/NC(=S)Nc2ccc(F)cc2)c1O	.	.	.	?	14.1µM
O=C(O)c1cccc(COc2ccc3c(c2)CCC3)c1	.	.	?	.	22µM
Cc1nc(S/C(=C/c2ccc(-c3cc(Cl)ccc3C)o2)C(=O)O)n[nH]1	.	.	.	5.01µM	.
OCCN1CCN(C(c2cccs2)c2ccc3cccnc3c2O)CC1 (centres undefined)	.	.	.	8.9µM	.
COc1cc(C2Nc3ccc4ncccc4c3C3=C2C(=O)CCC3)cc(OC)c1O (centres undefined)	.	.	.	.	.[11.4 µM]
Cc1nc2ccccc2c(=O)n1/N=C/c1ccc(O)c(O)c1O	/	.	.	/	/
CCCCCCNC(=O)CCc1c(C)nc2nc(-c3cc(OC)cc(OC)c3)nn2c1C	/	.	/	/	/
SMILES	RECQ1 inh	BLM inh	APE1 inh	JMJD2E inh	L3MBTL1 inh
Cc1cccc(N2CCN(C(=O)CCCCn3c(=O)[nH]c4ccsc4c3=O)CC2)c1C	/	.	/	/	/
Cc1ccc2[nH]c(C(=O)N3CCCC(Nc4ccc(F)cc4)C3)cc2c1 (centres undefined)	/	.	.	/	/
CN(C(=O)c1ccc(NC(=O)Cc2ccc(NC(=O)C3CCCN(C(=O)C4CCC4)C3)cc2)cc1)C1CC1 (centres undefined)	/	/	.	/	.
Nc1nnc(SCC(=O)Nc2nnc(-c3ccccc3)o2)s1	/	/	.	/	.
COc1ccc(-c2noc(C3CC(=O)N(c4cc(C)cc(C)c4)C3)n2)cc1 (centres undefined)	/	.	/	/	/
CC(=O)Nc1ccc(S(=O)(=O)c2ccc([N+](=O)[O-])cc2)cc1	/	.	.	/	/
Cc1nc(C)c(C(=O)N/N=C/c2cc(Br)ccc2O)s1	.	.	.	22µM	/

Bioassay records (PubChem)
